Sampled rows, rich in hits. Any-hit rate of the full collection: about 19%.
DT40 TDP1 CPT – qHTS for Inhibitors of human tyrosyl-DNA phosphodiesterase 1 (TDP1): qHTS in cells in presence of CPT | chicken DT40 Tdp1-/-;hTDP1 cells + 20 nM CPT, ATP luminescence, 48 h | Potency, µM (top dose mostly 46.2 µM), hits mostly inhibitors | actives 12% (n = 420,000); also: nearly all actives have a fitted effect of over 55% in size
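Cell growth measured by CellTiter-Glo luminescence after a minimum 48 h, 37 C compound exposure with 20 nM CPT in Tdp1-knockout DT40 cells stably expressing hTDP1, seeded 400/well; qHTS titration format.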
TDP1 cell noCPT – qHTS for Inhibitors of human tyrosyl-DNA phosphodiesterase 1 (TDP1): qHTS in cells in absence of CPT | DT40 Tdp1-/- hTDP1 cells, no CPT, ATP luminescence, 48 h | Potency, µM (titrated, usually from 46.2 µM), hits mostly inhibitors | actives 15% (n = 420,000); also: nearly all actives have a fitted effect of over 55% in size
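A cellular qHTS used chicken DT40 cells lacking endogenous Tdp1 but carrying stably transfected human TDP1. Compounds were applied without camptothecin, and cell growth kinetics were judged by ATP-dependent luminescence after ≥48 hr.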
HT1080 IDH1KD tx – qHTS for induction of synthetic lethality in tumor cells producing 2HG: qHTS for the HT-1080-IDH1KD cell line | HT-1080 IDH1 knockdown viability, ATP luminescence, 48 h | Potency, µM (series often up to 46.1 µM), most hits filed as cytotoxic | actives 2% (n = 360,000) | AID 686971, 2013
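Assay cells: HT-1080 with IDH1 knockdown, 750 per well, RPMI/5% FBS. Exposure: 48 h at 37 °C following 2 h pre-incubation. Read: CellTiter-Glo luminescence; fitted concentration-response, curve class assigned.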
IL-1B inflam inh – qHTS for Inhibitors of Inflammasome Signaling: IL-1-beta AlphaLISA Primary Screen | THP-1 LPS/ATP IL-1B secretion, AlphaLISA, 16 h; hits give low values | activity change, % at 57.5 µM | actives 4.7% (n = 360,000); in the data active = activity change below about -50%; inconclusive = mostly about -30% to -49%
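Secreted IL-1B measured by AlphaLISA bead assay after 16 h compound exposure of THP-1 cells; compounds (final up to 57.5 uM) added 1 h before LPS (250 ng/mL) and ATP (1.25 mM) stimulation; lower signal means less secretion.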
HT1080-NT tox – qHTS for induction of synthetic lethality in tumor cells producing 2HG: qHTS for the HT-1080-NT fibrosarcoma cell line; actives 1.6% (n = 360,000); HT-1080-NT fibrosarcoma viability, CellTiter-Glo ATP luminescence, 48 h; Potency, µM (top dose mostly 46.1 µM), usual class: cytotoxic;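 also: NT is the 2HG producing partner of a matched IDH1 knockdown line; nearly all actives have a fitted effect of over 55% in size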
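Viability by CellTiter-Glo luminescence after 48 h compound exposure at 37C of HT-1080-NT cells (750/well, RPMI, 5% FBS). % activity scaled between DMSO wells and medium-only wells, then curve-fitted and categorized by curve class.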
Numbers stand for hits; ! = repeats disagree; [ ] = dose if it differs, or a comment. Unless noted, calls follow the shape of the dose curve; as a rule, active = well fitted curve in the direction sought with a large enough effect; inconclusive = small, poorly fitted or top-dose-only effect, or another doubt; inactive = no such curve, though single readings can be large; an effect the other way counts as inactive or inconclusive.

Results for COc1ccccc1CCNC(=O)C1CCN(c2nnc(C)c3c(C)n(-c4ccc(C)cc4)nc23)CC1 ?
DT40 TDP1 CPT: 4.61µM; TDP1 cell noCPT: 2.91µM; HT1080 IDH1KD tx: inactive; IL-1B inflam inh: inactive; HT1080-NT tox: inactive

How did CN(C)S(=O)(=O)c1cccc(-c2nn(-c3ccccc3)cc2/C=C2\SC(=S)NC2=O)c1 do in these assays?
DT40 TDP1 CPT: inconclusive; TDP1 cell noCPT: inconclusive; HT1080 IDH1KD tx: 10.3µM; IL-1B inflam inh: inactive; HT1080-NT tox: inconclusive

How did C[C@@H]1CN([C@@H](C)CO)C(=O)CCCn2nncc2CO[C@@H]1CN(C)C(=O)NC1CCCCC1 do in these assays?
DT40 TDP1 CPT: inactive; TDP1 cell noCPT: inactive; HT1080 IDH1KD tx: inactive; IL-1B inflam inh: inactive; HT1080-NT tox: inactive

How did COc1ccccc1NS(=O)(=O)c1cc([N+](=O)[O-])ccc1N/N=C/c1c[nH]c2ccccc12 do in these assays?
DT40 TDP1 CPT: inconclusive; TDP1 cell noCPT: inconclusive; HT1080 IDH1KD tx: inconclusive; IL-1B inflam inh: -81; HT1080-NT tox: inconclusive

Results for COc1ccc2c(c1)[nH]c1c(=O)n(N)cnc12 ?
DT40 TDP1 CPT: inactive; TDP1 cell noCPT: inactive; HT1080 IDH1KD tx: inactive; IL-1B inflam inh: inactive; HT1080-NT tox: inactive

Results for CC1CC(C)CN(C(=O)c2ccc3c(c2)N(Cc2ccccc2)CCS3)C1 (centres undefined) ?
DT40 TDP1 CPT: inconclusive; TDP1 cell noCPT: inconclusive; HT1080 IDH1KD tx: inactive; IL-1B inflam inh: inconclusive; HT1080-NT tox: inactive

How did Cc1ccc(NC(=O)CNc2cc(S(=O)(=O)N3CCOCC3)ccc2NCC2CCCO2)cc1F (centres undefined) do in these assays?
DT40 TDP1 CPT: inconclusive; TDP1 cell noCPT: inconclusive; HT1080 IDH1KD tx: inactive; IL-1B inflam inh: inactive; HT1080-NT tox: inactive

What do the screens show for `Cn1c(=O)c2c(ncn2Cc2cc(-c3ccccc3)no2)n(C)c1=O`?
DT40 TDP1 CPT: inconclusive; TDP1 cell noCPT: 26µM; HT1080 IDH1KD tx: inactive[9.24 µM]; IL-1B inflam inh: inactive; HT1080-NT tox: inactive

What do the screens show for `COc1ccc(C(C)NC(=S)NCc2ccc(F)cc2)cc1` (centres undefined)?
DT40 TDP1 CPT: 18.4µM; TDP1 cell noCPT: inconclusive; HT1080 IDH1KD tx: inactive; IL-1B inflam inh: inactive; HT1080-NT tox: inactive

How did C[C@H](CO)N1C[C@H](C)[C@@H](CN(C)CC2CCCCC2)Oc2c(NC(=O)CCC(F)(F)F)cccc2C1=O do in these assays?
DT40 TDP1 CPT: 21µM; TDP1 cell noCPT: 15µM; HT1080 IDH1KD tx: inactive; IL-1B inflam inh: inactive; HT1080-NT tox: inconclusive

Results for Cc1ccccc1CNC(=O)C1CCN(c2nnc(-n3c(C)ccc3C)s2)CC1 ?
DT40 TDP1 CPT: 16µM; TDP1 cell noCPT: inconclusive

What do the screens show for `COc1cc(/C=N/n2nnnc2N)cc(Cl)c1OC`?
DT40 TDP1 CPT: inactive; TDP1 cell noCPT: inactive; HT1080 IDH1KD tx: inactive; IL-1B inflam inh: inactive; HT1080-NT tox: inactive

How did COc1ccc(/C=C2\SC(=O)N(CCNC(=O)Cc3coc4cc(C)ccc34)C2=O)cc1OC do in these assays?
DT40 TDP1 CPT: inconclusive; TDP1 cell noCPT: inconclusive; HT1080 IDH1KD tx: inactive; IL-1B inflam inh: inactive; HT1080-NT tox: inactive

How did CCOc1ccccc1CNC(=O)C1CCN(c2nnc(C)c3c(C)n(-c4ccc(C)cc4)nc23)CC1 do in these assays?
DT40 TDP1 CPT: 5.8µM; TDP1 cell noCPT: 13µM; HT1080 IDH1KD tx: 13µM; IL-1B inflam inh: -96.2; HT1080-NT tox: inconclusive

How did COc1ccc(OC)c(NC(=O)CCc2nnc3ccc(N4CCC(C)CC4)nn23)c1 do in these assays?
DT40 TDP1 CPT: inactive; TDP1 cell noCPT: inconclusive; HT1080 IDH1KD tx: inactive; IL-1B inflam inh: -50.1; HT1080-NT tox: inactive

How did Cn1c(=O)c2c(nc(NCc3ccco3)n2Cc2ccccc2Cl)n(C)c1=O do in these assays?
DT40 TDP1 CPT: 4.1µM; TDP1 cell noCPT: 2.1µM; HT1080 IDH1KD tx: inactive; IL-1B inflam inh: inactive; HT1080-NT tox: inactive

Results for Cc1ccc(NC(=O)C2CC(=O)N(Cc3ccccc3)C2)cc1S(=O)(=O)N1CCCCCC1 (centres undefined) ?
DT40 TDP1 CPT: 29µM; TDP1 cell noCPT: inconclusive; HT1080 IDH1KD tx: inactive; IL-1B inflam inh: -52; HT1080-NT tox: inactive

Results for CC(=O)Nc1ccc(NC(=O)CN2C(=O)CCc3cc(S(=O)(=O)N4CCCCC4)ccc32)cc1 ?
DT40 TDP1 CPT: inactive; TDP1 cell noCPT: inactive

What do the screens show for `CN(C)CCNC(=O)CCCN1C(=O)c2cccnc2Oc2ccc(Cl)cc21`?
DT40 TDP1 CPT: inactive; TDP1 cell noCPT: inactive

How did O=C(Nc1ccccc1O)c1cc(S(=O)(=O)N2CCCC2)ccc1Cl do in these assays?
DT40 TDP1 CPT: inconclusive; TDP1 cell noCPT: 20.6µM

What do the screens show for `O=C(/C=C/c1cccs1)c1cc(Br)ccc1OC(=O)N1CCOCC1`?
DT40 TDP1 CPT: inconclusive; TDP1 cell noCPT: inconclusive; HT1080 IDH1KD tx: inconclusive; IL-1B inflam inh: -98; HT1080-NT tox: 21µM

Results for Cc1cc(NS(=O)(=O)c2ccc(NC(=O)c3ccoc3C)cc2)nc(C)n1 ?
DT40 TDP1 CPT: inactive; TDP1 cell noCPT: inactive; HT1080 IDH1KD tx: inactive; IL-1B inflam inh: inactive; HT1080-NT tox: inactive

What do the screens show for `C=CCNC(=S)N1CCC2CC1c1c(Cl)cccc12` (centres undefined)?
DT40 TDP1 CPT: inconclusive; TDP1 cell noCPT: 25.9µM; HT1080 IDH1KD tx: inactive; IL-1B inflam inh: inactive; HT1080-NT tox: inactive

How did CC(C)(C)c1cc(NCc2ccccn2)n2ncc(-c3ccccc3)c2n1 do in these assays?
DT40 TDP1 CPT: 2.59µM; TDP1 cell noCPT: 4.61µM; HT1080 IDH1KD tx: 20.6µM; IL-1B inflam inh: inactive; HT1080-NT tox: inconclusive

Results for COc1ccc(CCn2c(=O)c3cccnc3n(Cc3ccc([N+](=O)[O-])cc3)c2=O)cc1OC ?
DT40 TDP1 CPT: inconclusive; TDP1 cell noCPT: 16µM; HT1080 IDH1KD tx: inactive; IL-1B inflam inh: inactive; HT1080-NT tox: inactive

What do the screens show for `Cc1n[nH]c(=O)n(N=Cc2c[nH]c3ccccc23)c1=O`?
DT40 TDP1 CPT: inactive; TDP1 cell noCPT: inactive; HT1080 IDH1KD tx: inactive; IL-1B inflam inh: inactive; HT1080-NT tox: inactive

How did CCOc1ccc(CN(C)C(C)C(=O)Nc2ccc([N+](=O)[O-])cc2Cl)cc1OC (centres undefined) do in these assays?
DT40 TDP1 CPT: 16µM; TDP1 cell noCPT: inconclusive; HT1080 IDH1KD tx: inactive; IL-1B inflam inh: inactive; HT1080-NT tox: inactive

Source: PubChem BioAssay
